# Screening results from PubChem.
# SRC2 inh = inhibition of GAL4-SRC2 driven luciferase reporter, primary screen, SRC2 inhibitor project, cell-based, luminescence | inhibition, % at 9 µM | 370,000 compounds, 0.17% hits | Nuclear receptor coactivator 2 (Homo sapiens), Q15596 | HEK293 GAL4-SRC2 luciferase reporter;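 active = inhibition above the mean inhibition of all tested compounds plus 3 SD, set per campaign, cut at about 52% in these data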;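 also: 0% = DMSO treated cells and 100% = cells given Gossypol at 36 µM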
# GalR3 antagonist = GalR3 antagonists in HEK293 cells, primary screen, cell-based, fluorescence readout | AID 651719, 2012 | inhibition, % at 3 µM | Galanin receptor type 3 (Homo sapiens), O60755 | HEK293 GalR3-CNG cAMP membrane potential fluorescence; galR3 body fused to GalR1 C-terminus | 360,000 compounds, 0.44% hits;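 active = inhibition above the screen-wide average plus 3 SD, cut at about 13% in these data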;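 also: forskolin and galanin both at EC90 stimulate the cells; cAMP rise reported by CNG channel membrane potential dye signal; 0% = forskolin plus galanin with DMSO and 100% = forskolin alone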
# Target sequence (O60755 1-299 limits assumed): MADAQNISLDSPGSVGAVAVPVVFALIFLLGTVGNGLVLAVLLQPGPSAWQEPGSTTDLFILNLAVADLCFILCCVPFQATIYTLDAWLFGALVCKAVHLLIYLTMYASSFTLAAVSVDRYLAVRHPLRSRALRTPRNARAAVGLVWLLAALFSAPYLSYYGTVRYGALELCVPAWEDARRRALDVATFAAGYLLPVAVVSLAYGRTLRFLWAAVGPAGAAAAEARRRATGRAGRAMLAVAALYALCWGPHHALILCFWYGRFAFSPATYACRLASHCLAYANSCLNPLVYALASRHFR
# COUP-TFII inh = NR2F2 transcriptional activity inhibitors, primary screen, cell-based, luciferase reporter, HEK293T, luminescence; COUP transcription factor 2 (Homo sapiens), P24468; HEK293T NGFI-A luciferase reporter; inhibition, % at 8.6 µM; 370,000 compounds, 0.7% hits; AID 686940, 2013;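 active = inhibition above a per-plate cutoff, mean inhibition of test wells between control levels plus 3 SD, cut at about 38% in these data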;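 also: cells cotransfected with COUP-TFII expression vector driving the NGFI-A reporter; 0% = median of COUP-TF2 test wells and 100% = reporter-only cells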
# Target sequence (P24468 whole entry, looked up): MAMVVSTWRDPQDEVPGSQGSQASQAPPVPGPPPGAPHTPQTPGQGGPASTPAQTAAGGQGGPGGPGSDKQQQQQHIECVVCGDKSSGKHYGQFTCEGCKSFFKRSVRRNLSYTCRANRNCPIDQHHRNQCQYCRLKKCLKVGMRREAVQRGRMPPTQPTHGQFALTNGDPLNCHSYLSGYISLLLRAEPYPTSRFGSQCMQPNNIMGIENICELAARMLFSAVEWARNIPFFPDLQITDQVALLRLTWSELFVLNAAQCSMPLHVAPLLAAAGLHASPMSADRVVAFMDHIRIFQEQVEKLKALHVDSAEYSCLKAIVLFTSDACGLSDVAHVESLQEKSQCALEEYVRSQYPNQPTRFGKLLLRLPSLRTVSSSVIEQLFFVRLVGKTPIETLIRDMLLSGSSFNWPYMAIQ
# NCOA3 inh = SRC3 coactivator transcriptional activity inhibitors, primary screen, cell-based, luminescence; 360,000 compounds, 0.17% hits; HEK293 GAL4-SRC3 luciferase reporter; inhibition, % at 3.6 µM; Nuclear receptor coactivator 3 (Homo sapiens), Q9Y6Q9; AID 588352, 2011;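 active = inhibition above a per-campaign cutoff, the mean of all compounds plus 3 SD, cut at about 60% in these data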;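 also: 0% = DMSO-treated cells and 100% = gossypol-treated cells at 36 µM; higher means less SRC3-driven luciferase light from the GAL4 reporter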
# SRC1 inh = SRC1 coactivator transcriptional activity inhibitors, primary screen, cell-based, luminescence. Nuclear receptor coactivator 1 (Homo sapiens), Q15788. HEK293 GAL4-SRC1 luciferase reporter. inhibition, % at 3.6 µM. 360,000 compounds, 0.12% hits;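 active = inhibition above the campaign mean plus 3 SD, with each screening campaign given its own cutoff, cut at about 60% in these data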;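 also: 0% = DMSO treated cells and 100% = gossypol at 36 µM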
# NR5A2 inv ag = LRH-1 (NR5A2) inverse agonists, primary screen, cell-based, luminescence, HEK293T, StAR-luciferase reporter; Nuclear receptor subfamily 5 group A member 2 (Homo sapiens), O00482; LRH-1 transfected, 24 h; inhibition, % at 3.6 µM; 360,000 compounds, 0.13% hits; AID 602396, 2012;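 active = inhibition above the mean inhibition of all tested compounds plus 3 SD, cut at about 73% in these data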;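 also: 0% = DMSO wells and 100% = reporter-only cells lacking LRH-1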
# GalR3 antag conf = GalR3 antagonist hit confirmation, cell-based, fluorescence, triplicate | shares compounds with GalR3 antagonist | HEK293 GalR3 CNG cAMP biosensor, membrane potential fluorescence; galR3 fused to GalR1 carboxy tail; challenged with forskolin and galanin at EC90 | inhibition, % at 3 µM | 1,600 compounds, 59% hits | AID 652245, 2013;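 active = inhibition above the primary screen's cutoff, the mean inhibition of all screened compounds plus 3 SD, cut at about 13% in these data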;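 also: 0% = forskolin plus galanin and 100% = forskolin alone with DMSO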
# CNG parental = nonspecific cAMP agonists in parental HEK-CNG cells, counter-screen for GalR3 antagonist project, cell-based, fluorescence, high throughput; 1,600 compounds, 10% hits; shares compounds with GalR3 antagonist; HEK293-CNG parental cells, cAMP membrane potential fluorescence; normalised: DMSO wells 0%, forskolin wells 100%; activation, % at 3 µM; in the data active = activation above about 1.3%
# Gal4-VP16 ctr = Gal4-VP16 luciferase reporter inhibitors, counter-screen for COUP-TFII antagonist project, cell-based, luminescence, HEK293 | shares compounds with COUP-TFII inh | inhibition, % at 8.5 µM | 2,500 compounds, 25% hits; in the data active = inhibition above about 13%
# NR2F2 inh conf = NR2F2 transcriptional activity inhibitors, confirmation, cell-based, luciferase reporter, HEK293, triplicate; shares compounds with COUP-TFII inh; HEK293 NGFI-A luciferase reporter, luminescence; inhibition, % at 8.5 µM; 2,500 compounds, 45% hits;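 active = mean inhibition over three repeats above a set limit taken from the earlier primary screen, cut at about 38% in these data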;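 also: 100% = cells given the luciferase reporter alone without the COUP-TF2 vector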
# Numbers without * were called inactive; / = not tested or not shown. An excerpt weighted towards active compounds, which were near 1.1% of everything screened.
SMILES,SRC2 inh,GalR3 antagonist,COUP-TFII inh,NCOA3 inh,SRC1 inh,NR5A2 inv ag,GalR3 antag conf,CNG parental,Gal4-VP16 ctr,NR2F2 inh conf
CCC(C)(C)c1ccc(OCCCC[n+]2cccc(C)c2C)c(C(C)(C)CC)c1,-31.7,15.1*,57.1*,65.1*,33.9,79.0*,66.6*,1.3*,14.3*,59.9*
Cc1c(Cl)cccc1NC(=O)N1CCCN(c2nc(-c3ccccc3)ns2)CC1,13.5,33.8*,56.8*,30.0,14.0,23.4,98.9*,-0.5,8.5,50.9*
COc1ccc(NS(=O)(=O)c2ccc(NC(=O)c3ccc(CN4CCOCC4)cc3)cc2)cc1,28.9,88.7*,63.9*,-2.4,7.9,37.0,118.2*,-1.0,-3.6,51.9*
O=C(c1ccc(S(=O)(=O)c2ccc(F)cc2)c([N+](=O)[O-])c1)N1CCCCCC1,39.4,43.9*,42.7*,37.4,5.6,29.6,48.9*,-0.5,18.0*,22.2
c1ccc(CCNc2ncnc3sccc23)nc1,-20.8,-2.2,9.8,-25.2,-1.6,-43.5,/,/,/,/
CCCCOc1ccc(C(=O)Nc2ccncc2)cc1,-13.4,56.7*,51.1*,9.3,-8.6,27.5,101.8*,-0.1,-59.6,33.5
CC(=O)Nc1ccc(SCC(=O)c2cc(C)n(-c3ccccc3F)c2C)cc1,39.2,-11.2,66.9*,52.5,41.0,55.2,/,/,35.0*,64.3*
Cc1cc(CNC(=O)c2cccc([N+](=O)[O-])c2C)c2ccccc2n1,26.9,32.7*,64.2*,34.2,29.7,38.6,53.5*,0.2,3.9,55.2*
COc1ccc(CCN2CCC(CN3C(=S)NC[C@@H]3Cc3ccccc3)CC2)cc1OC,4.9,-5.7,-4.9,/,/,/,/,/,/,/
CCCCCc1ccc(OCCCC[n+]2ccccc2)c(CCCCC)c1,/,/,/,44.9,-1.5,41.6,/,/,/,/
COc1ccc(OC)c(S(=O)(=O)N2CCCCC2C(=O)N2CCN(c3ccc(F)cc3)CC2)c1 (stereo not drawn),12.5,/,23.1,/,/,/,/,/,/,/
CCOC(=O)COc1ccc(S(=O)(=O)NCc2ccco2)cc1,-2.8,-1.7,-11.0,1.1,6.6,8.4,/,/,/,/
Brc1ccc2[nH]c3c(NCc4ccccn4)ncnc3c2c1,-0.3,-6.1,-8.2,2.4,2.0,-9.0,/,/,/,/
O=C(NC1CCCCN(Cc2ccc(OC(F)(F)F)cc2)C1=O)c1ccc2ccccc2c1 (stereo not drawn),13.6,/,15.6,/,/,/,/,/,/,/
COc1ccc(C(=O)c2c(-c3ccc(OC)cc3)oc3ccccc23)cc1,11.0,2.9,-1.9,-23.5,-0.2,1.2,/,/,/,/
Cc1ccc2sc(NC(=O)CSc3nc(C)cc(C)c3C#N)nc2c1,-32.4,-8.9,-60.7,-95.8,-120.4,-136.2,/,/,/,/
COc1cccc(OCc2cc(C(=O)NCc3ccccn3)no2)c1,-98.3,-4.4,-11.3,-104.2,-64.8,-68.8,/,/,/,/
CN(C)c1ccc(CC(=O)N2CCCC(c3cc(C(=O)Nc4ccc(C(C)(C)C)cc4)no3)C2)cc1 (stereo not drawn),12.5,49.0*,63.5*,-6.7,-5.9,16.3,109.3*,-1.1,13.7*,61.1*
CCNC(=S)NNC(=O)c1cnccn1,-2.8,/,3.7,/,/,/,/,/,/,/
CCOC(=O)N1C(=O)C[C@](Sc2ccc(OC)cc2)(C(=O)N2CCCC2)[C@H]1c1ccc(OC)cc1,-20.0,/,10.8,/,/,/,/,/,/,/
COc1ccc(NS(=O)(=O)c2ccc(N3CCOCC3)c(N)c2)cc1,23.8,83.9*,47.9*,16.1,3.5,26.0,82.8*,-0.4,-9.4,33.5
O=C(O)COc1ccccc1/C=N/NC(=O)CSc1nc2ccccc2s1,1.3,-1.6,14.8,13.3,-5.1,4.1,/,/,/,/
COc1ccc(S(=O)(=O)N/N=C\c2ccc3c(c2)OCO3)c(OC)c1,34.1,100.5*,47.8*,5.7,4.1,15.1,73.4*,0.0,-4.7,27.3
CCN(CC)S(=O)(=O)c1ccc(NC(=O)c2ccc(CN3CCOCC3)cc2)cc1,8.4,101.4*,70.8*,18.9,12.2,43.5,106.3*,-0.7,7.8,64.2*
Cc1cc(S(=O)(=O)NCc2ccncc2)c(C)cc1Br,20.0,104.2*,61.4*,25.6,11.3,41.8,110.8*,-0.3,7.3,56.0*
SMILES,SRC2 inh,GalR3 antagonist,COUP-TFII inh,NCOA3 inh,SRC1 inh,NR5A2 inv ag,GalR3 antag conf,CNG parental,Gal4-VP16 ctr,NR2F2 inh conf
CC1CCN(c2ncnc3ccccc23)CC1,4.7,73.4*,45.1*,10.1,-8.0,18.6,7.8,-1.0,-0.8,17.3
COc1cc(C(=O)NCCCN(C)C)ccc1OCC(=O)Nc1cccc(C(F)(F)F)c1,-31.0,-1.4,-1.4,12.3,3.4,-8.3,/,/,/,/
O=C(Nc1ccc(S(=O)(=O)N2CCCCC2)cc1)c1ccncc1,18.6,-1.5,6.6,10.8,-8.3,6.2,/,/,/,/
Cc1nc2ccc(S(=O)(=O)NCC(=O)N(C)Cc3ccccc3F)cc2s1,-12.5,/,-50.8,/,/,/,/,/,/,/
NC(=S)N/N=C1\CCSc2ccc(Cl)cc21,14.2,-7.5,37.4*,33.7,28.7,22.6,/,/,-1.0,32.8
Cc1ccc(-c2csc(NC(=O)C3CCN(S(=O)(=O)c4cccs4)CC3)n2)cc1,-0.4,100.9*,69.3*,26.5,23.4,41.8,104.4*,-0.3,-6.1,49.6*
Cc1ncc(C(=O)O)c(C(=O)O)c1N,-11.7,-9.1,3.3,7.5,-18.9,5.4,/,/,/,/
O=C(Cn1nnc(N2CCOCC2)n1)NN=Cc1ccccc1Cl,-19.1,-5.7,6.1,/,/,/,/,/,/,/
CC(=O)c1ccc(N2CCN(C(=S)Nc3ccc(Oc4ccccc4)cc3)CC2)cc1,0.6,81.9*,69.0*,22.8,13.9,12.7,96.6*,-1.2,-0.4,56.0*
Cc1ccsc1/C=N/NC(=O)c1nnn(-c2nonc2N)c1-c1ccccc1,6.2,-9.7,-3.7,11.4,18.8,-18.5,/,/,/,/
